# Compounds without any hit were thinned out: in the full panel of roughly 83,000, 20% have a hit.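 In brief: 96-well plates, 48 h treatment, single concentration, percent growth endpoint.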 Calls of active or inactive are those of the source.
# Tested on: RPMI-8226 leukemia
# Assay: NCI-60 one-dose screen, 48 h (100 = growth as untreated, 0 = no growth, -100 = all killed)
# Details: 10 µM unless noted
# Method: Growth inhibition of the RPMI-8226 human tumor cell line is measured as a screen for anti-cancer activity. Cells are grown in 96 well plates and exposed to the test compound for 48 hours. Compounds are tested at a single concentration, which is 10^-5 M for most compounds. The reported endpoint is percent growth (GI% or GIPRCNT), where numbers from 0 - 100% represent growth inhibition, and numbers from -100% - 0 represent cell death. For example, a value of 40 represents 60% growth inhibition. A value of 0 means no net growth occurred over the course of the experiment. A value of -40 indicates 40% of cells at the beginning of the experiment died by the end of the experiment. A value of -100 means all cells are dead at the end of the experiment.
# NCI-60 Human Tumor Cell Lines Screen was performed using the standard one-dose NCI protocol, which is described in more detail at https://dtp.cancer.gov/discovery_development/nci-60/default.htm.
# Compounds with GIPRCNT values below 10 were considered active. Activity score was based on GIPRCNT using the following formula: […]
# Score is 0 for GIPRCNT values of 100 or above, 50 for GIPRCNT values of 0, and 100 for GIPRCNT values of -100.
row,Compound,growth
1,Cc1ccc(NC(=O)N[C@@H](Cc2cc(F)cc(F)c2)C(=O)NC2C(=O)N3C[C@H](O)C[C@H]3C(=O)N3CCCC[C@H]3C(=O)N[C@@H](CO)C(=O)N3C[C@H](C)C[C@H]3C(=O)O[C@H]2C)c(F)c1 (stereo not given in full),17.6% (inactive)
2,COc1ccc(C2c3sc4c(C)cccc4c3Oc3nc(CC(=O)Nc4ccccc4)[nH]c(=O)c32)cc1 (stereo not given),89.5% (inactive)
3,Cn1cc(-c2nc(N)nnc2-c2c[nH]c3ccc(Br)cc23)c2cc(Br)ccc21,31.1% (inactive)
4,CNC(=O)c1c(NC(=O)c2cccc(C(F)(F)F)c2F)sc2c1CCC(=O)C2,-0.669% (active)
5,CCCn1cnc2c(c1=N)C(c1ccc(F)cc1)c1sc3c(CC)cccc3c1O2 (stereo not given),4.79% (active)
6,COCCNc1ccc2ncc(C#Cc3cncc(C(=O)Nc4ccc(CN5CCN(C)CC5)c(C(F)(F)F)c4)c3)n2n1,-26.7% (active)
7,CC(=O)C1=C(C)NC(NNC(N)=S)=NC1c1ccccc1 (stereo not given),108% (inactive)
8,COc1cccc2c1CN(C(=O)c1ccc(O)c(C(=O)N3Cc4ccc(OCCC[P+](c5ccccc5)(c5ccccc5)c5ccccc5)cc4C3)c1)C2,26.2% (inactive)
9,Cc1ccc(C2=Nn3c(nnc3-c3ccccc3)SC2)cc1,23.1% (inactive)
10,FC(F)(F)c1cc(Nc2cccc(Oc3ccc(NC4=NCCN4)nc3)c2)ccc1Cl,-37.6% (active)
11,N#C/C(=C\c1ccc(-c2ccc(Cl)cc2Cl)o1)c1ccc(F)cc1,85% (inactive)
12,O=C(Nc1cccc(C(F)(F)F)c1)c1cc(-c2ccc(F)cc2F)ccc1O,-10.3% (active)
13,Oc1[nH]c2ccccc2c1Nn1c(N=N/C=c2/ccc3c(c2)C=NN=3)n[nH]c1=S,91% (inactive)
14,NS(=O)(=O)c1ccc(Nc2nc(N/N=C/c3c[nH]c4ccccc34)nc(Nc3ccccc3)n2)cc1,-5.69% (active)
15,Nn1c(N/N=C/c2nc3ccccc3s2)n[nH]c1=S,105% (inactive)
16,O=S(=O)(NCCNc1nccc(-n2cnc3ccccc32)n1)c1ccc(Br)cc1,79.7% (inactive)
17,CN1c2ccccc2Sc2cc(C=C(C#N)C#N)ccc21,103% (inactive)
18,CC1=N[C@@H]2CN(C(=O)OC(C)(C)C)C[C@@H]2n2c1cc1ccccc1c2=O,101% (inactive)
19,Cc1[nH]c(C(=O)Nc2ccccc2OCc2cccc(C(=O)N3CCC[C@@H](N)C3)c2)c(Cl)c1Cl,-38.5% (active)
20,COc1cc(OC)c(S(N)(=O)=O)cc1C(=O)/C=C/c1ccc(Cl)cc1,-5.04% (active)

row,Compound,growth
1,N#Cc1cccc(/C(N)=N/C(N)=N/c2nc3ccccc3s2)c1,8.74% (active)
2,CN1CCN(Cc2ccc(NC(=O)c3cncc(C#Cc4cnn5cccnc45)c3)cc2C(F)(F)F)CC1,6.03% (active)
3,CCO/C=N/C1=C(C#N)C(c2ccc(F)cc2)c2sc3c(CC)cccc3c2O1 (stereo not given),4.25% (active)
4,CCCn1cnc2c(c1=N)C(c1ccc(Cl)cc1)c1sc3c(CC)cccc3c1O2 (stereo not given),-5.3% (active)
5,COc1ccc(N2CCN(C3=C(Cl)C(=O)C(C)=C(C)C3=O)CC2)cc1,89.4% (inactive)
6,CN1CCN(Cc2ccc(NC(=O)c3cncc(C#Cc4cnc5ccc(OCC6(C)COC6)nn45)c3)cc2C(F)(F)F)CC1,-17.7% (active)
7,O=C1/C(=C/C=C/c2ccco2)SC(=S)N1C1CCCCC1,100% (inactive)
8,COc1ccc(-n2c(/C=C3\C(=O)Nc4ccccc43)ccc2CO)cc1,94.6% (inactive)
9,COc1ccc2c(c1)Oc1nc(N)c(C#N)c(N)c1C2Sc1ccc(C)cc1 (stereo not given),-19% (active)
10,CS(=O)(=O)Nc1cc(-c2ccc3ncc(C#N)c(NCc4ccccc4O)c3c2)cnc1Cl,-21% (active)
11,CCN(CC)CCn1c2ccc(O)cc2c2sc3cc(OC)ccc3c(=O)c21,-13.1% (active)
12,O=S(=O)(Nc1cccc2ccccc12)c1ccc(-c2cnc(C3CC3)o2)cc1,14.4% (inactive)
13,CCn1c2ccccc2c2cc(-n3nncc3-c3ccccc3)ccc21,19.8% (inactive)
14,NC(N)=Nc1ccc(Oc2cccc(Nc3ccc(Cl)c(C(F)(F)F)c3)c2)cn1,-29.6% (active)
15,O=C(CCC(=O)N1CCOCC1)OCCCCCCSc1ccc([N+](=O)[O-])c2nonc12,-21.1% (active)
16,C[C@H]1c2[nH]c3ccccc3c2C[C@H]2C(=O)N(CCCCCCC(=O)NO)CC(=O)N21,73.8% (inactive)
17,COc1cc(-c2nn(C(C)(C)C)cc2-c2ccnc(NCCCNS(=O)(=O)c3ccc(F)cc3)n2)ccc1Cl,75.1% (inactive)
18,CCn1c(SCC(=O)Nc2cccc(C(=O)/C=C/c3ccc(C)cc3)c2)nc2ccccc2c1=O,7.2% (active)
19,Cc1ccc(-c2cc3nc(C(Cl)Cl)nc(C)n3n2)cc1,94.6% (inactive)
20,O=C(CNc1nc(-c2cccc([N+](=O)[O-])c2)cs1)Nc1cccc(Cl)c1,98% (inactive)

# From PubChem BioAssay (NCI)
